What was measured:
HCC1937 = experiment: relative cell viability, compound + erastin, vs DMSO (fraction of DMSO control); higher = less growth inhibition; conditions: 72 h
MDA-MB-231 = experiment: as above; conditions: 72 h
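Further: viability read by CCK-8 kit in 96-well plates, part of a combination screen pairing lipid-metabolism-targeting compounds with erastin.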

| Structure (SMILES) | relative cell viability (HCC1937) | relative cell viability (MDA-MB-231) |
| --- | --- | --- |
| Cc1cc(C)c(S(=O)(=O)Nc2cccc(C(F)(F)F)c2)c(C)c1 + CCOc1ccccc1-n1c(C(C)N2CCN(C(=O)COc3ccc(Cl)cc3)CC2)nc2ccccc2c1=O [erastin] | 0.922 | 0.98 |
| Cc1cccc(Nc2cc(Cl)nc(SCC(=O)O)n2)c1C [Pirinixic Acid] + CCOc1ccccc1-n1c(C(C)N2CCN(C(=O)COc3ccc(Cl)cc3)CC2)nc2ccccc2c1=O [erastin] | 0.602 | 0.74 |
| CN1CCN(C(=O)C2C(C(=O)O)[C@H]3CC[C@@H]2O3)CC1 (some centres undefined) + CCOc1ccccc1-n1c(C(C)N2CCN(C(=O)COc3ccc(Cl)cc3)CC2)nc2ccccc2c1=O [erastin] | 0.278 | 0.394 |
| CC1=C[C@]2(O)O[C@@]3(CC2=C(C)C)[C@@H](C)CC[C@@H]13 [Curcumenol] + CCOc1ccccc1-n1c(C(C)N2CCN(C(=O)COc3ccc(Cl)cc3)CC2)nc2ccccc2c1=O [erastin] | 0.55 | 0.639 |
| CCCCCCCCCCOc1ccc(C(=O)Nc2cc(C(=O)NCCCC)ccc2SC)cc1 + CCOc1ccccc1-n1c(C(C)N2CCN(C(=O)COc3ccc(Cl)cc3)CC2)nc2ccccc2c1=O [erastin] | 0.739 | 0.845 |
| COc1ccc(-c2c[nH]c3nccc(-c4ccsc4)c23)c(OC)c1 + CCOc1ccccc1-n1c(C(C)N2CCN(C(=O)COc3ccc(Cl)cc3)CC2)nc2ccccc2c1=O [erastin] | 0.675 | 0.834 |
| CCC(CC)CC1(C(=O)Nc2ccccc2SC(=O)C(C)C)CCCCC1 [Dalcetrapib] + CCOc1ccccc1-n1c(C(C)N2CCN(C(=O)COc3ccc(Cl)cc3)CC2)nc2ccccc2c1=O [erastin] | 0.737 | 0.839 |

From the supplement of paper PMC9492666
